Pf growth 48h – P. falciparum growth inhibition at 48 hours (one generation); P. falciparum luciferase growth in erythrocytes, 48 h; actives 5.9% (n = 310,000); AID 504832; Potency, µM (titrated, usually from 28.7 µM), usual class: inhibitors
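Growth was read as firefly luciferase luminescence after a 48 h, 37 C, 5% CO2 exposure of compounds to reporter-bearing P. falciparum cultures (0.1% parasitemia, 2% hematocrit final) in Albumax-supplemented RPMI 1640.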
RE007 growth inh – less growth of the S. pombe RE007 Vpr strain | S. pombe RE007 Vpr strain, BacTiter-Glo ATP luminescence, 24 h | Potency, µM (highest dose often 92.2 µM), actives largely listed as inhibitors | actives 0.21% (n = 360,000); active = well fitted falling curve with a large enough effect; inconclusive = small, poorly fitted or top-dose-only effect; inactive = no such curve, though single readings can be large or run the other way; note: nearly all actives have a fitted effect of over 50% in size
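Fission yeast RE007 carrying one integrated HIV-1 vpr copy, seeded at OD 0.01 in PMG+AL medium with 23 nL pinned compound. Grown 24 h at 30 degrees; viability read by BacTiter-Glo luminescence after 5 min.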
Pf growth 96h – P. falciparum growth inhibition at 96 hours; P. falciparum luciferase reporter growth, 96 h; Potency, µM (top dose mostly 28.7 µM), actives largely listed as inhibitors; actives 6.9% (n = 320,000); AID 504834
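Infected RBCs, 2% Hct / 0.05% parasitemia final; luciferase-reporter P. falciparum; cpd 96 h, 37 C, 5% CO2; luciferase detection reagent; luminescence.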
SARS PLP yeast – SARS-CoV PLP inhibition in yeast. S. cerevisiae expressing SARS-CoV PLpro, growth rescue. Potency, µM (doses to about 32.9 µM), hits mostly activators. actives 0.19% (n = 330,000); calls by dose curve; note: nearly all actives have a fitted effect of over 55% in size
NS1 function inh – influenza NS1 inhibition; Potency, µM (titrated, usually from 46.1 µM); actives 0.4% (n = 270,000); calls by dose curve; note: actives are rising curves; nearly all actives have a fitted effect of over 50% in size
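Growth recovery, yeast-based: influenza A NS1 expressed in S. cerevisiae causes slow growth, and suppressors are detected by OD600. The parent strain without NS1 is used as positive control.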
Of the large screens only hits and unclear results are named; the others gave an inactive call. In the library only some 9.5% were active in any assay of this set; here they are far more common. Unless noted, calls come from the whole dose curve; as a rule, active = well fitted inhibition curve with a large enough effect; inconclusive = small, poorly fitted or top-dose-only effect, or another doubt; inactive = no such curve, though single readings can be large or run the other way.

Cc1ccc(-c2nc(NCc3ccco3)c3ccccc3n2)cc1	none
CC(=O)Nc1cccc(-c2ccnc3c2CC(C)(C(=O)NCc2ccc(F)c(F)c2)O3)c1 (stereo not drawn)	none (no result: Pf growth 48h, Pf growth 96h, SARS PLP yeast, NS1 function inh)
Cc1cccc(NC(=O)c2ccc(S(=O)(=O)N3CCCC3)cc2)c1C	none
OCCCNc1nc(-c2ccccc2)c2cc(Br)ccc2n1	Pf growth 96h 1.7µM
CCOc1ccc(NC(=O)CN2C(=O)COc3ccc(S(=O)(=O)N4CCCCC4)cc32)cc1	Pf growth 48h inconclusive
C[C@H](CO)N1C[C@H](C)[C@@H](CN(C)S(=O)(=O)c2ccccc2)Oc2c(NC(=O)NC3CCCCC3)cccc2C1=O	none (no result: Pf growth 48h, Pf growth 96h, NS1 function inh)
COc1ccc(CN2C(=O)C(Cc3ccccc3)Nc3ncnc(N4CCN(c5ccccc5)CC4)c32)cc1 (stereo not drawn)	Pf growth 48h 2.6µM, Pf growth 96h 6.6µM (no result: NS1 function inh)
CCCNc1nc(-c2ccccc2)c(C(=O)OCC)cc1C#N	Pf growth 48h 12µM, RE007 growth inh inconclusive
Cc1cc(C)n2nc(SCc3nc4ccccc4[nH]3)nc2n1	Pf growth 96h 7.38µM, NS1 function inh inconclusive
c1ccc(OCc2nc3c4c(ncn3n2)-c2ccccc2CC42CCCC2)cc1	Pf growth 48h 13µM
COc1cc(C(=O)Nc2ccc(S(=O)(=O)N3CCCCC3C)cc2)cc(OC)c1OC (stereo not drawn)	Pf growth 48h 8.28µM, Pf growth 96h inconclusive
CC(C)c1nc2cc(C(=O)N3CCN(c4cnccn4)CC3)ccc2o1	Pf growth 96h 12µM
Cc1ccc(C2CC(c3ccc(Br)cc3)=NN2C(=O)CSC2=NN3CCCC(=O)N=C3S2)cc1 (stereo not drawn)	Pf growth 48h 12µM
CCN(CC)c1ccc(/C=N/NC(=O)c2cccc(S(=O)(=O)N3CCOCC3)c2)c(O)c1	Pf growth 48h 10µM, Pf growth 96h inconclusive
CC(C)OC(=O)CCC1(C(=O)O)CCC(=O)NC1 (stereo not drawn)	Pf growth 48h 1.3µM (no result: Pf growth 96h)
OCCNc1nc(NCc2ccccc2)c2ccccc2n1	Pf growth 48h inconclusive, Pf growth 96h 11.7µM
CN(C)CCn1cnc2c(c1=N)C(c1ccccc1)c1ccc3ccccc3c1O2 (stereo not drawn)	Pf growth 48h 5.2µM, Pf growth 96h 5.2µM
Cc1c(CCOC(=O)CC23CC4CC(CC(C4)C2)C3)sc[n+]1CC(=O)c1ccccc1	Pf growth 48h 13µM
COc1ccc(-c2csc(C(O)c3ccc(F)c(OC)c3)n2)cc1 (stereo not drawn)	none (no result: Pf growth 48h, Pf growth 96h, SARS PLP yeast, NS1 function inh)
CCOc1cc(/C=C2\N=C(C)OC2=O)cc(Cl)c1OCC(=O)OC	none (no result: Pf growth 48h, Pf growth 96h, SARS PLP yeast, NS1 function inh)
CCN1CCN(Cc2ccc(NC(=O)c3cc(NC(=O)c4cnn(-c5ccccc5)c4N)cc(OC)c3)cc2C(F)(F)F)CC1	Pf growth 48h 1.9µM, Pf growth 96h 0.83µM
CCCCC(=O)Nc1ccnc(-c2cccnc2)n1	none
Cn1c(-c2c(N)n(CCc3ccccc3)c3nc4ccccc4nc23)nc2ccccc21	RE007 growth inh inconclusive, Pf growth 96h 5.2µM (no result: Pf growth 48h)
CCOc1ccccc1NC(=O)CCN(c1ccc(C)cc1)S(=O)(=O)c1ccccc1	Pf growth 48h inconclusive, Pf growth 96h 12µM
CCOc1ccccc1NC(=O)c1ccc(NC(=O)c2ccco2)cc1	Pf growth 48h 2.9µM
Cc1c(N=N/C(C(=O)Nc2ccccc2)=C(/O)c2ccccc2)c(=O)n(-c2ccccc2)n1C	Pf growth 48h inconclusive, Pf growth 96h 3.7µM (no result: NS1 function inh)
COc1ccc(N=C2S/C(=C\c3cccs3)C(=O)N2CC(C)C)cc1	Pf growth 48h inconclusive, Pf growth 96h 3.7µM
COc1ccc([C@H]2CC(=O)C=C(c3cccc(CO)c3)C2)cc1OC	Pf growth 48h inconclusive, Pf growth 96h inconclusive (no result: NS1 function inh)
C#CCOCCOCCOCCNc1nc(N2CCN(C(=O)C(CCC(=O)O)n3cc(C(N)CC(C)C)nn3)CC2)nc(N2CCN(C(=O)C(Cc3cc4ccccc4[nH]3)n3cc(C(N)Cc4ccc(O)cc4)nn3)CC2)n1 (stereo not drawn)	none
CN1CCN(C(=O)c2ccc3c(c2)N(Cc2ccccc2)CCS3)CC1	none
Cn1c(CNC(=O)OC(C)(C)C)nnc1SCC(=O)N1CCOCC1	none
COc1ccccc1C(CNC(=O)c1cccc(S(=O)(=O)NCc2ccccc2)c1)N(C)C (stereo not drawn)	Pf growth 96h inconclusive (no result: NS1 function inh)
CCCCc1cc(=O)oc2c(CN3CCN(C)CC3)c(O)ccc12	Pf growth 48h 12µM, Pf growth 96h inconclusive
CCOc1ccc(S(=O)(=O)N2CCN(C(=O)C3CCC3)CC2)cc1	Pf growth 96h inconclusive (no result: NS1 function inh)
O=C1c2ccccc2C(c2nnnn2Cc2ccccc2)N1Cc1cccnc1 (stereo not drawn)	none (no result: Pf growth 48h, Pf growth 96h, SARS PLP yeast, NS1 function inh)
CCOc1[nH]n(-c2ccccc2)c(=O)c1C=Nc1ccccc1	Pf growth 96h 3.7µM (no result: NS1 function inh)
Cc1ccccc1N(C(=O)Cc1ccsc1)C(C(=O)NC1CCCCC1)c1ccc(F)cc1 (stereo not drawn)	Pf growth 96h inconclusive
Cc1cccc(C)c1-n1c(C)cc(/C=N/NC(=O)c2ccncc2)c1C	Pf growth 48h inconclusive, Pf growth 96h inconclusive
COc1ccc(-n2c(Cc3cccn3C)nnc2SCC(=O)Nc2ccc(C(C)=O)cc2)cc1	Pf growth 96h 0.47µM, NS1 function inh inconclusive (no result: Pf growth 48h)
CCc1ccc(CNC(=O)C2CC(=O)N(C3CCCC3)C2)cc1 (stereo not drawn)	Pf growth 96h 2.6µM, NS1 function inh inconclusive
CCc1cc(=O)oc2cc(C)cc(OC(C)C(=O)NCc3cccnc3)c12 (stereo not drawn)	Pf growth 48h inconclusive, Pf growth 96h inconclusive
CN(C)C(CN=C1NS(=O)(=O)c2ccccc21)c1ccco1 (stereo not drawn)	none
CC(C)CCOc1ncnc2c1sc1nc3c(cc12)CSC(C)(C)C3	Pf growth 48h 12µM, Pf growth 96h inconclusive
CSCCC1NC(=O)N(CC(=O)N2CCc3ccccc3C2)C1=O (stereo not drawn)	Pf growth 48h inconclusive (no result: NS1 function inh)
Cc1ccccc1N=Nc1c(N)n[nH]c1N	Pf growth 96h 2.9µM
CCOC(=O)c1c(NC(=O)CN2C(=O)NC3(CCCC3)C2=O)sc(C)c1CC	Pf growth 48h inconclusive, Pf growth 96h inconclusive (no result: NS1 function inh)
CCCCNC(=S)N(C)/N=C/c1ccc(OCc2ccc(C(=O)OC)cc2)c(OC)c1	Pf growth 48h inconclusive
COc1ccc(-c2nc3n(n2)C(c2ccncc2)C(C(N)=O)=C(C)N3)cc1 (stereo not drawn)	Pf growth 96h inconclusive
O=C(Nc1ccncc1)C1(c2ccccc2)CCCC1	Pf growth 48h inconclusive
COc1cccc(C2CC(c3cccs3)=NN2C(=O)CSc2nc3ccccc3s2)c1OC (stereo not drawn)	Pf growth 48h inconclusive, Pf growth 96h 7.4µM, NS1 function inh inconclusive (no result: RE007 growth inh)
CCn1c(NCc2cc(Br)ccc2NS(=O)(=O)c2ccc(C)cc2)nc2ccccc21	Pf growth 48h inconclusive, Pf growth 96h 4.7µM
CCOc1ccc(C(C)=O)cc1Cn1c(=O)oc2ccccc21	none
CN1CCOCCOc2ccccc2OCCOCC1	none (no result: Pf growth 48h, Pf growth 96h, SARS PLP yeast, NS1 function inh)

Bioassay records from PubChem.
